Experiment [1] in a line: Viability qHTS for spleen associated tyrosine kinase inhibitor (SYKi) naive MV4-11 cells (AID 1963823). Also: nearly all actives have a fitted effect of over 40% in size. The procedure, abridged:
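Seeding of 500 SYKi-naive MV4-11 cells per well onto pre-dispensed compounds preceded a 72 hr incubation at 37 C. Luminescent CellTiter-Glo signal, read after 10 min at room temperature, reflected viable cells.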
A general note: Quantitative high-throughput screening tests each substance at several concentrations.

Experiment [2] is described as follows: Viability qHTS for spleen associated tyrosine kinase inhibitor (SYKi) drug resistant MV4-11 cells (AID 1963824). Also: nearly all actives have a fitted effect of over 35% in size. The procedure, abridged:
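CellTiter-Glo luminescence, read 10 min after reagent addition, reports viability after a 72 hr compound exposure. Cells are an MV4-11 line made resistant to SYK inhibition, seeded at 500 per well onto compound-containing plates.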

Each structure is given as a SMILES string. Records with an inconclusive call do not appear. Calls of active or inactive are those of the source. Calls follow the shape of the dose curve; as a rule, active = well fitted cell-killing curve with a large enough effect; inconclusive = small, poorly fitted or top-dose-only effect, or effect the other way; inactive = no such curve, though single readings can be large or run the other way.
Potency is read from the fitted curve at half-maximal effect.

For `CC1CCC2C(C)(C)[C@H](O)CC[C@]2(C)C12Cc1c(O)cc3c(c1O2)CN(C(CCC(=O)O)C(=O)O)C3=O` (stereo not given in full), the Potency result in experiment [1] and in experiment [2] was “inactive” throughout.
Take `OC1C=C2C3CN(Cc4cc5c(cc43)OCO5)C2CC1O` (stereo not given): the Potency in experiment [1] and in experiment [2] was 5.17 µM (active) in each case.
For the compound `COc1cc(CCc2ccccc2)c(C(=O)O)c2c1CC(C(C)(C)O)O2` (stereo not given), the Potency result in experiment [1] is “inactive”. In addition, in experiment [2], the Potency was 2.27 µM (active).
Taken in the same sequence, the figures for `CC(C)(O[C@@H]1O[C@H](CO)[C@@H](O)[C@H](O)[C@H]1O)C(OC(=O)/C=C\c1ccc(O)cc1)C(=O)OCc1ccc(O[C@@H]2O[C@H](CO)[C@@H](O)[C@H](O)[C@H]2O)cc1` (stereo not given in full) were “inactive” and “inactive”.
Taken in the same sequence, the figures for `O=C1NC(=O)c2cc(Nc3ccc(F)cc3)c(Nc3ccc(F)cc3)cc21` were 2.91 µM (active) and 1.03 µM (active).
Taken in the same sequence, the figures for `COc1ccc(CCCN2CCC(COC(c3ccccc3)c3ccccc3)CC2)cc1` were 10.3 µM (active) and 10.3 µM (active).
On to `CC(=O)c1ccc(O[C@@H]2OC[C@@H](O)[C@H](O)[C@H]2O[C@]2(CO)O[C@H](CO)[C@@H](O)[C@@H]2O)c(O)c1`, for which the Potency entry in experiment [1] and in experiment [2] was “inactive” throughout.
For `C=C(C)C(=O)OC1CC2(C)OC(=CC2=O)C(=C)CC2OC(=O)C(COC)C12` (stereo not given), the Potency in experiment [1] and in experiment [2] was 1.61 µM (active) in each case.
Consider `CC(=O)c1c(O)cc2cccc3c2c1CC(C)(O)O3` (stereo not given), for which the Potency result in experiment [1] and in experiment [2] was “inactive” in each case.
With `C/C=C(\C)C(=O)O[C@H]1C=CC(=O)O[C@H]1/C=C/[C@H](O)[C@@H](C)O`, the Potency in experiment [1] was 9.2 µM (active); in experiment [2] it was 7.31 µM (active).
The like results for `COc1cc2ncc(-c3ccccc3)nc2cc1OC` were, in that order, 3.66 µM (active) and 4.61 µM (active).
Taken in the same sequence, the figures for `CC(=O)OCC(Cc1ccccc1)NC(=O)C(Cc1ccccc1)NC(=O)c1ccccc1` (stereo not given) were “inactive” and “inactive”.
As for `CC(=O)c1ccc2c(c1)N(CCCN1CCC(CCO)CC1)c1ccccc1S2`, the Potency in experiment [1] was 26.6 µM (active); in experiment [2] it was 18.8 µM (active).
Taken in the same sequence, the figures for `Cc1cncc2cccc(S(=O)(=O)N3CCCNC[C@@H]3C)c12` were 3.66 µM (active) and 9.2 µM (active).
Taken in the same sequence, the figures for `C=C1C(=O)OC2CC(C)=C(C(C)CCCO[C@@H]3O[C@H](CO)[C@@H](O)[C@H](O)[C@H]3O)C(O)C12` (stereo not given in full) were “inactive” and “inactive”.
The like results for `O=C(/C=C/c1ccc(O)c(O)c1)OC[C@H]1O[C@@H](OC2CCCCC2O)[C@H](O)[C@@H](O)[C@@H]1O` (stereo not given in full) were, in that order, “inactive” and “inactive”.
In the case of `Cc1ccc(NS(=O)(=O)c2cc3c(cc2N[C@@H](C)CO)NC(=O)CC3)cc1C`, the Potency in experiment [1] and in experiment [2] was 20.6 µM (active) in each case.
As for `CNc1cccc(CCOc2ccc3c(c2)CN(CC(F)(F)F)C(=O)[C@H](CC(=O)O)C3)n1`, the Potency entry in experiment [1] and in experiment [2] was “inactive” in each case.
For `CC1=CCC(C(C)(C)O[C@@H]2O[C@H](CO[C@@H]3O[C@@H](C)[C@H](O)[C@@H](O)[C@H]3O)[C@@H](O)[C@H](O)[C@H]2O)CC1` (stereo not given in full), the Potency entry in experiment [1] and in experiment [2] was “inactive” throughout.
With `COc1c2c(c(C)c3c1C(=O)OC3)OC1(C)CC(O)C3(O)C(C)(C)OC(=O)CCC3(C)C1C2` (stereo not given), the Potency entry in experiment [1] and in experiment [2] was “inactive” each time.
`Cc1c(C(=O)NCCCO)cnn1-c1nc(-c2cccc(C(F)(F)F)c2)cs1`: the Potency in experiment [1] and in experiment [2] was 14.6 µM (active) each time.
Consider `CCOC(=O)C1=C(N)Oc2ccc(Cl)cc2C1C(C#N)C(=O)OCC` (stereo not given), for which the Potency result in experiment [1] and in experiment [2] was “inactive” in each case.
As for `O=C(NCCN1CCOCC1)c1cc2c(Oc3ccc(NC(=O)C4(C(=O)Nc5ccc(F)cc5)CC4)cc3)ccnc2[nH]1`, the Potency in experiment [1] is 0.0259 µM (active); in experiment [2] it was 0.0411 µM (active).
The like results for `C[C@H]1O[C@@H](O[C@H]2CC[C@@]3(C)C(CC[C@]4(C)C3CC=C3C5CC(C)(C)CC[C@]5(C(=O)O)CC[C@]34C(=O)O)C2(C)C)[C@H](O)[C@@H](O)[C@@H]1O` (stereo not given in full) were, in that order, “inactive” and “inactive”.
Taken in the same sequence, the figures for `CC(C)=C1CC2C(CCC2(C)O)C(C)(O)CC1=O` (stereo not given) were “inactive” and “inactive”.
The like results for `CS(=O)(=O)c1ccccc1N1CCN(c2nc3c(c(=O)[nH]2)CSCC3)CC1` were, in that order, “inactive” and “inactive”.
Regarding `C[C@@H](O[C@H]1OCCN(Cc2n[nH]nc2CN(C)C)[C@H]1c1ccc(F)cc1)c1cc(C(F)(F)F)cc(C(F)(F)F)c1`, the figures for the Potency in experiment [1] and in experiment [2] were 10.3 µM (active) and 6.51 µM (active), respectively.
Taken in the same sequence, the figures for `Nc1ccc(-c2cccc3c(=O)cc(N4CCOCC4)oc23)cc1` were 9.2 µM (active) and 7.31 µM (active).
The like results for `Oc1ccc2c(c1)OCC1(O)Cc3cc(O)c(O)cc3C21` (stereo not given) were, in that order, 3.66 µM (active) and 3.66 µM (active).
Regarding `CC1(C)CC[C@]2(C(=O)O[C@@H]3O[C@H](CO)[C@@H](O)[C@H](O)[C@H]3O)CC[C@]3(C)C(=CCC4[C@@]5(C)CC[C@H](O[C@@H]6O[C@H](C(=O)O)[C@@H](O)[C@H](O)[C@H]6O)[C@@](C)(CO)C5CC[C@]43C)C2C1` (stereo not given in full), in experiment [1], the viability (% of control) was 98% [at 9.25 µM] (inactive). Further, the viability, % of control in experiment [2] is 100% [at 9.25 µM] (inactive).
